The other results are listed elsewhere or left out. Unmarked numbers belong to inactive results. The source made the active and inactive calls.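 The calls were made as follows, unless noted: active = mean inhibition above about 50% in the one-dose retest (limit read from the data); inactive = the rest.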

Experiment [1] in a line: PMA/ionomycin-induced NF-kB reporter inhibitors, Jurkat retest, confirmation, T-cell NF-kB inhibitor project, cell-based, luminescence, single concentration (AID 435020;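 active = inhibition reaching about 45% at 4 µM in either replicate, limit read from the data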;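 also: plate controls were PMA/ionomycin stimulated DMSO wells for no effect and unstimulated DMSO wells for full effect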). Conditions: Jurkat NF-kB luciferase, 16 h, at 4 µM, active compounds read high.
Experiment [2] can be described thus: activators of apoptotic CHOP UPR arm, confirmation, cell-based, CHO-CHOP luciferase reporter, single concentration (AID 463112; in the data active = activation above about 33%;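 also: 0% = DMSO wells and 100% = tunicamycin 10 µg/mL wells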). Conditions: CHO-CHOP cells, CHOP-luciferase reporter luminescence; at 10 µM; active compounds read high; percent of tunicamycin response, DMSO as zero. Background: Reporter assays use an easily measured gene product as a stand-in for the process of interest.

Experiment [3] is described as follows: Peg3 promoter reporter inhibitors, retest, confirmation, cell-based, HeLa, luciferase reporter, single concentration (AID 602417;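 active = at 20 µM dose, 40% or more inhibition averaged across four replicates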). Conditions: HeLa PEG-Prom luciferase reporter, luminescence, overnight; at 20 µM; active compounds read high.
Experiment [4] concerns the target Sentrin-specific protease 8 (Homo sapiens) (UniProt Q96LD8). Description: SENP8 protease inhibitors, retest, confirmation, biochemical, luminescence, single concentration (AID 488912;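 active = mean inhibition across replicates above about 50%, limit read from the data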). As to conditions: Recombinant SENP8, Z-RLRGG-aminoluciferin luminescence, 60 min; at 12.5 µM; active compounds read high.
Experiment [5] addresses Sentrin-specific protease 6 (Homo sapiens) (UniProt Q9GZR1). Kind of experiment: SENP6 protease inhibitors, confirmation, biochemical, luminescence, single concentration (AID 488915). As to conditions: recombinant SENP6, Z-RLRGG-aminoluciferin luminescence; at 12.5 µM; active compounds read high.
Experiment [6] addresses Sentrin-specific protease 7 (Homo sapiens) (UniProt Q9BQF6). Kind of experiment: SENP7 protease inhibitors, retest, confirmation, biochemical, luminescence, single concentration (AID 488917). Conditions: recombinant SENP7, Z-RLRGG-aminoluciferin luminescence, 40 min; at 12.5 µM; active compounds read high.
Experiment [7] addresses Caspase-3 (Homo sapiens) (UniProt P42574). Kind of experiment: caspase-3 protease inhibitors, confirmation, selectivity assay for SENP inhibitor project, biochemical, single concentration (AID 488918;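 active = mean inhibition above about 50%, limit read from the data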;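 also: plate controls were enzyme with DMSO for no effect and wells without caspase-3 for full effect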). As to conditions: purified caspase-3, Z-DEVD-aminoluciferin luminescence, 60 min; at 12.5 µM; active compounds read high.
Experiment [8] is described as follows: luciferase luminescence interference by compounds, confirmation, artefact control for SENP inhibitor project, biochemical, single concentration, SENP8 reaction pre-completed (AID 488919;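 active = mean inhibition above about 50% when retested at one dose, limit read from the data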;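 also: plate controls were DMSO wells with completed reaction for no effect and substrate without enzyme for full effect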). As to conditions: Pre-incubated SENP8/Z-RLRGG-aminoluciferin, at 12.5 µM, active compounds read high.
Experiment [9] can be described thus: HIF-2a reporter inhibitor retest, confirmation, luminescence, 786-0 RCC cells (AID 651580;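 active = mean inhibition across four replicates of at least 40 percent at the single tested concentration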). As to conditions: HIF-2a luciferase reporter luminescence, overnight, at 18.8 µM, active compounds read high.
Experiment [10] in a line: HIF-1a luciferase reporter signal reduction – MiaPaCa-2 cells, single concentration, counter-screen for HIF-2a inhibitor project, confirmation (AID 651589;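 active = mean inhibition of the reporter signal across four replicates at the single tested dose of 50% or more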). Conditions: MiaPaCa-2 HIF-1a luciferase reporter, desferoxamine, overnight; at 18.8 µM; active compounds read high.

Chain of Caspase-3 (Homo sapiens) (P42574 28-227 limits assumed): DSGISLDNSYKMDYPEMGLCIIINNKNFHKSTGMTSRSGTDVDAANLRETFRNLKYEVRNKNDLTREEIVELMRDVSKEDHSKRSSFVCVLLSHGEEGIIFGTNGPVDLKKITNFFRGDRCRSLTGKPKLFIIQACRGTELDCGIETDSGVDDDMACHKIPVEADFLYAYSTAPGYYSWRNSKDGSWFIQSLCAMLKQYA
Chain of Sentrin-specific protease 6 (Homo sapiens) (Q9GZR1 628-1112 limits assumed): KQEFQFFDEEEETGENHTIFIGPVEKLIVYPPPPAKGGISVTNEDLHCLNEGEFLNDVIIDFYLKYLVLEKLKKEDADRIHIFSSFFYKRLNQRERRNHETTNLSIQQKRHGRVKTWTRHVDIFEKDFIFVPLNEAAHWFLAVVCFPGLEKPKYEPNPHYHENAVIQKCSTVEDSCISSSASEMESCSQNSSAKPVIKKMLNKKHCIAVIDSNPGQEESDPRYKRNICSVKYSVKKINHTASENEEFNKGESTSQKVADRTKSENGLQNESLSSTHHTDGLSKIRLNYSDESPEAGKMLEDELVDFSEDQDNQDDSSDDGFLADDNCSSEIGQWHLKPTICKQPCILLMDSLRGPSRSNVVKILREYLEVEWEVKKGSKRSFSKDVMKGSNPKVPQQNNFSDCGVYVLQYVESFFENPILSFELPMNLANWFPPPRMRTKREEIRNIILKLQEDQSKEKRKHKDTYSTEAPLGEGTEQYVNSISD
Chain of Sentrin-specific protease 7 (Homo sapiens) (Q9BQF6 706-1050 limits assumed): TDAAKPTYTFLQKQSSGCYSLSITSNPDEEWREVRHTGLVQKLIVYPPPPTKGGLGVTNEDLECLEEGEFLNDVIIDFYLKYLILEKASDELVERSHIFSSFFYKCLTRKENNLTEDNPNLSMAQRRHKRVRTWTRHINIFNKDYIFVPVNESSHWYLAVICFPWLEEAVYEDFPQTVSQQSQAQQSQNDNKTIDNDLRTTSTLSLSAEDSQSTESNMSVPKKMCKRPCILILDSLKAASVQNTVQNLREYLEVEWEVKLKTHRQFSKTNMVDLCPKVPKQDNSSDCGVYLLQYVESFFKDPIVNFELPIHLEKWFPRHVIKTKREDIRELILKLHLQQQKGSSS
Chain of Sentrin-specific protease 8 (Homo sapiens) (Q96LD8 whole entry, looked up): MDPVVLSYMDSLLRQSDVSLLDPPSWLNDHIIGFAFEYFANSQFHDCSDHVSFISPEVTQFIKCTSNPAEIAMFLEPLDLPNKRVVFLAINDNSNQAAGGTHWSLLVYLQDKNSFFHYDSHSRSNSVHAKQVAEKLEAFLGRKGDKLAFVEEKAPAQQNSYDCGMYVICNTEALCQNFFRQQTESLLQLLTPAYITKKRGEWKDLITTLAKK

For orientation: inhibition means the change of the read-out against control, counted positive when it falls. Take `COc1cc(NS(=O)(=O)c2ccc3ccccc3c2)c2ncccc2c1`: the inhibition in experiment [1] was 2.5%; in [3], 43% (active). Further, in [2], the activation was 689% (active).

Consider `COc1ccc(Nc2cc(C)nc(-n3nc(C)cc3C)n2)cc1`, for which the inhibition in [1] is 64.7% (active). In addition, in experiment [2], the activation was 2.6%.

With `CC(=O)Nc1cccc(-c2csc(Nc3cccc(C)n3)n2)c1`, the inhibition in experiment [1] is -67.1%; in experiment [4] it was 6.1%; in [5], 93.9% (active); in [6], 102% (active); in [7], 75.7% (active); in experiment [8], 94.2% (active).

Turning to `O=C(Nc1ccc2sc3ccccc3c(=O)c2c1)c1ccccc1Cl`, the inhibition in experiment [1] was -104%; in experiment [4], 6.3%; in experiment [5], 0%; in experiment [6] it was 13.5%; in experiment [7], 24.3%; in experiment [8] it was 4.3%.

`CCC(=O)Nc1ccc2nn(-c3ccc(F)cc3)nc2c1`: the inhibition in experiment [1] is -119%; in [4] it was 18.1%; in experiment [5], 38.2%; in [6] it was 46.4%; in [7] it was 32.5%; in [8], 3.4%.

Regarding `Cc1ccc(N2CCN(c3ccc([N+](=O)[O-])cn3)CC2)c(C)c1`, the inhibition in [1] is 15.2%.

For `Cc1ccc(S(=O)(=O)C2(S(=O)(=O)c3ccc(C)cc3)CCCC2)cc1`, in experiment [1], the inhibition was 24.9%.

Regarding `Fc1ccccc1/C=N/Nc1cc(N2CCCCC2)ncn1`, the inhibition is -109% in experiment [1]; 17.6% in [4]; 16.9% in experiment [5]; 16.6% in [6]; 25.2% in [7]; 6.6% in experiment [8].

Turning to `O=C(Nc1ccc2c(c1)CCC2)c1ccc(Br)s1`, the inhibition in experiment [1] was -177%; in [4], 44.7%; in [5], 70.8% (active); in [6] it was 73.3% (active); in [7] it was 47%; in experiment [8] it was 24.2%.

Consider `Cc1ccc(OCc2nc3ccccc3n2C)cc1`, for which the inhibition in experiment [1] is -91.5%; in experiment [4], 8.9%; in experiment [5], 54.5% (active); in experiment [6] it was 79% (active); in experiment [7], 68% (active); in [8] it was 18.5%.

For `COc1cc(C(=O)NN(CCC#N)C2=NS(=O)(=O)c3ccccc32)cc(OC)c1OC`, the inhibition in experiment [1] is -119%.

In the case of `CCCc1cc(C(=O)Nc2ccc(Cl)cn2)cs1`, the inhibition in experiment [1] is -104%; in experiment [4] it was 73.5% (active); in [5] it was 79.2% (active); in [6], 92.2% (active); in [7] it was 66.8% (active); in [8], 59.1% (active).

Turning to `Cc1cc(=O)oc2cc(OCC3CC(c4ccccc4Cl)=NO3)ccc12` (stereo not given), the inhibition in experiment [1] was 54.6% (active).

As for `O=C(Nc1ccccc1)Nc1nc2ccccc2s1`, the inhibition was -117% in experiment [1]; 17.8% in experiment [4]; 29% in experiment [5]; 25.6% in experiment [6]; 44.9% in experiment [7]; 22.6% in experiment [8].

As to `Cc1ccc(N/C=C/C(=O)c2ccccc2)cc1C`, the inhibition was 3.3% in experiment [1]; 34.5% in [4]; 73.8% (active) in experiment [5]; 91.5% (active) in experiment [6]; 78.6% (active) in experiment [7]; 13.8% in experiment [8].

Consider `O=C(Nc1ccc(-c2nnc(-c3ccccc3)o2)cc1)C1CCCO1` (stereo not given), for which the inhibition in experiment [1] is -47.8%; in experiment [4] it was 28.8%; in [5] it was 21.4%; in experiment [6] it was 38.3%; in [7], 38.8%; in experiment [8], 8.6%.

Turning to `Cc1c(C(=O)Nc2ccccn2)oc2ccc(Br)cc12`, the inhibition in [1] is -77.2%; in [4], 14.3%; in experiment [5], 18.5%; in experiment [6], 27.6%; in [7] it was 22.7%; in experiment [8], 17.1%.

Regarding `Cc1csc(SCC(=O)Nc2sccc2C#N)n1`, the inhibition in [1] is -98.6%; in experiment [4] it was 93.1% (active); in experiment [5] it was 96.1% (active); in experiment [6], 101% (active); in experiment [7] it was 97.1% (active); in experiment [8], 94.4% (active).

As for `CCn1c(/C=C/c2ccc([N+](=O)[O-])o2)nc2ccccc2c1=O`, the values for the inhibition in experiment [1], in [9] and in [10] were 23.7%, -36.9% and 105% (active), respectively. Also, in experiment [2], the activation is 14.3%.
